{"source": "ChEMBL document CHEMBL2218924", "about": "“A broad activity screen in support of a chemogenomic map for kinase signalling research and drug discovery” (Biochem J, 2013)"}
{"target": "T1, Serine/threonine-protein kinase 17A (Homo sapiens) (UniProt Q9UEE5)", "T1 sequence (whole entry)": "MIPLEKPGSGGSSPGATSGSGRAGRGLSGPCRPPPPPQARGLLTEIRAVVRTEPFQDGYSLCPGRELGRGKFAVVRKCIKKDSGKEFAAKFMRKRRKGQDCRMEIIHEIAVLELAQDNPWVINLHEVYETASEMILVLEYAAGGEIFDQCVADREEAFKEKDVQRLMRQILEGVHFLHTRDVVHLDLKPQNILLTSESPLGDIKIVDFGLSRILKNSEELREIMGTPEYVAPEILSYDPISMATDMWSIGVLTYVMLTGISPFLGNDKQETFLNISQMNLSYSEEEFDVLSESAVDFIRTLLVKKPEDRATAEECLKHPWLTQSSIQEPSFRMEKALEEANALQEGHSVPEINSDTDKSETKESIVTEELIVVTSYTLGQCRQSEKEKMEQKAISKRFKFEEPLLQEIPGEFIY", "settings": "at 10 µM", "units": {"residual activity": "%"}}
{"compound": "O=C1NC(=O)C(c2c[nH]c3ccccc23)=C1c1c[nH]c2ccccc12", "residual activity": 25}
{"compound": "COc1ccc(Cl)cc1NC(=O)Nc1cc(C)nc2ccccc12", "residual activity": 58}
{"compound": "O=C1NC(=O)C(c2cn(CCCO)c3ncccc23)=C1c1cnccn1", "residual activity": 67}
{"compound": "CCOC(=O)c1c(C)[nH]c(/C=C2\\C(=O)Nc3ccccc32)c1C", "residual activity": 75}
{"compound": "Nc1nc(Nc2ccc(S(N)(=O)=O)cc2)nn1C(=O)c1c(F)cccc1F", "residual activity": 47}
{"compound": "CC(C)(C)c1nc2c3ccc(F)cc3c3c(=O)[nH]ccc3c2[nH]1", "residual activity": 0}
{"compound": "COc1ccc(COc2ccc(Cc3cnc(N)nc3N)cc2OC)cc1", "residual activity": 112}
{"compound": "O=c1c(-c2ccc(F)cc2)c(-c2ccncc2)[nH]n1-c1ccc(Cl)cc1", "residual activity": 71}
{"compound": "NCCNc1ncc(C(N)=O)c(Nc2cccc(C(F)(F)F)c2)n1", "residual activity": 60}
{"compound": "O=C1Nc2ccccc2/C1=C\\c1c(Cl)[nH]c2ccccc12", "residual activity": 85}
{"compound": "COc1ccc2c(c1)c(C1=C(c3c[nH]c4ccccc34)C(=O)NC1=O)cn2CCCN(C)C", "residual activity": 27}
{"compound": "NC(=O)Nc1sc(-c2ccc(F)cc2)cc1C(N)=O", "residual activity": 39}
{"compound": "COc1cc2c(cc1OC)-c1n[nH]c(Nc3cccc(F)c3)c1C2", "residual activity": 53}
{"compound": "CCCCc1c(-c2ccc(OC)cc2)[nH]c2nccnc12", "residual activity": 80}
{"compound": "Cc1cc(C)c(/C=C2\\C(=O)Nc3ccccc32)[nH]1", "residual activity": 3}
